In PubChem BioAssay AID2148 (The Scripps Research Institute Molecular Screening Center, 2009):
The whole screen tested about 2,400 compounds, of which about 1,500 (62%) were called active. Rule as the data show it: active = inhibition above about 22%; inactive = the rest. So high a share suggests a set chosen from earlier hits. Only a sample is shown.

target: Melanin-concentrating hormone receptor 1 (Homo sapiens) (UniProt Q99705); assay: MCHR1 antagonists in cells, counter-screen for GPR7 antagonist project, cell-based, fluorescence, human (AID 2148); conditions: MCHR1-expressing cells, fluorescence antagonist assay; at 4.4 µM; hits give high values;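 also: 0% = vehicle with agonist and 100% = vehicle without agonist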

Compound | inhibition
CN(C)S(=O)(=O)N1CCC(Oc2cccc(C(=O)NCCCC3CCCC3)c2)CC1 | 90.4% (active)
COc1ccc(C)cc1NC(=O)NCCCCc1ccccc1 | 22.6% (active)
CN(C)CCCN(C(=O)c1ccc(S(=O)(=O)N2CCCCCC2)cc1)c1nc2ccc(Br)cc2s1 | 71.8% (active)
Cc1ccc(C(=O)C[n+]2cc(-c3ccccc3)n3c2CCCCC3)cc1 | 16.7% (inactive)
O=C(NC(=O)c1ccccc1)Nc1ccccc1O | 14.3% (inactive)
COc1cc(NC(=O)CN2C(=O)NC(C)(c3ccc(OC(F)F)cc3)C2=O)cc(OC)c1OC (configuration not stated) | 28.4% (active)
O=C(Cc1ccc(Cl)cc1)NC(=S)Nc1ccccc1O | 96.4% (active)
Cc1ccc(NC(=O)CN2C(=O)NC(C)(c3ccc(Cl)cc3)C2=O)c(Br)c1 (configuration not stated) | 6.97% (inactive)
Cc1ccc(S(=O)(=O)n2cnc3ccccc32)c(C)c1 | -5.48% (inactive)
S=C(NCCc1ccccc1)Nc1ccccc1 | 33.6% (active)
C=CCNC(=O)COC(=O)c1ccccc1C(=O)N(C)C1CCCCC1 | -2.95% (inactive)
CCOc1ccc(Cn2nnc(C(=O)NCc3ccccc3)c2N)cc1 | 51.5% (active)
CCN(CC)Cc1c(C(=O)OC)nnn1-c1nonc1N | 5.07% (inactive)
COCCCNC(=S)N1CCN(c2nc(-c3cccc(OC)c3)cs2)CC1 | 51.1% (active)
Cc1ccc(SCc2cc(=O)[nH]c(N3CCCCC3)n2)cc1 | -8.9% (inactive)
CS(=O)(=O)N(Cc1ccc(Cl)cc1)c1ccc(C(=O)NCCSCc2ccco2)cc1 | 22.2% (active)
Cc1ccccc1CN1C(=O)c2ccccc2Sc2ccc(C(=O)NCCCN3CCOCC3)cc21 | 17% (inactive)
Cc1ccc(NC(=O)CN2CCC3(O)CCCCC3C2c2ccc3c(c2)OCO3)c(C)c1 (configuration not stated) | 24.9% (active)
Clc1ccc(-c2cc(C3CCNCC3)[nH]n2)c(Cl)c1 | 35.6% (active)

Compound | inhibition
O=S(=O)(c1ccc(OCC(O)CN2CCN(c3ccccc3Cl)CC2)cc1)N1CCOCC1 (configuration not stated) | 38.9% (active)
COc1ccc(OC)c(C(c2nnnn2C(C)(C)C)N2CCc3ccccc3C2)c1 (configuration not stated) | 47.3% (active)
CC(C(=O)N1CCN(c2ccccc2F)CC1)c1ccc([N+](=O)[O-])cc1 (configuration not stated) | 27.9% (active)
COc1ccccc1N(C(=O)Cn1nnc2ccccc21)C(C(=O)NCc1ccco1)c1ccc(C)o1 (configuration not stated) | 25.9% (active)
Nc1nnc(SCC(=O)Nc2ccc3nc(SCC(=O)Nc4ccccc4)sc3c2)s1 | 81.6% (active)
CCOC(=O)C1CSC(CC(=O)Nc2ccc(OCC)cc2)C(=O)N1 (configuration not stated) | 3.62% (inactive)
N=c1c2c(-c3ccccc3)c(-c3ccccc3)n(Cc3ccccc3)c2ncn1CCCO | 38.1% (active)
COc1cc(OC)c(-n2cc(-c3ccc(Cl)cc3)[nH]c2=O)cc1Cl | 53.2% (active)
O=C(COc1ccc(S(=O)(=O)Nc2cccc(C(F)(F)F)c2)cc1)N1CCOCC1 | 28% (active)
OC(CNCC1CCCO1)Cn1c2ccc(Br)cc2c2cc(Br)ccc21 (configuration not stated) | 81.1% (active)
COc1cccc(CNCCc2c[nH]c3ccccc23)c1OCc1ccccc1F | 83.6% (active)
COc1ccc(C(CCNCc2ccccc2F)c2ccc(F)cc2)cc1 (configuration not stated) | 42.1% (active)
Cc1cc(OCc2ccc(C(=O)Nc3ccc(C(=O)O)cc3)o2)ccc1Cl | 22% (active)
COc1ccc(C2Nc3ccccc3C(=O)N2Cc2ccccc2)cc1Cn1nnc2ccccc21 (configuration not stated) | 32.1% (active)
Cc1c(CCO)c(=O)n(-c2ccccc2)n1S(=O)(=O)c1ccc(F)cc1 | -12.3% (inactive)
COc1ccccc1N1CCN(c2ncnc3sc(C)c(-c4ccccc4)c23)CC1 | 56.4% (active)
Cc1cc(OC(C)C(=O)NC2CC(C)(C)NC(C)(C)C2)c2c(C)cc(=O)oc2c1 (configuration not stated) | -9.17% (inactive)
O=C(Nc1ccc2c(c1)OCO2)C1CC(c2c(F)cccc2Cl)=NO1 (configuration not stated) | 2.22% (inactive)
O=C(CSc1nnc(-c2ccco2)o1)NCC(=O)c1ccccc1 | 19.5% (inactive)

Compound | inhibition
Cc1cc2c(cc1C)N(Cc1ccccc1)C1=NCCCN12 | 9.03% (inactive)
CC1(C)CC(CNCCC(c2ccc(F)cc2)c2ccco2)CCO1 (configuration not stated) | 23.9% (active)
CCc1ccc(N(C(=O)c2csnn2)C(C(=O)NC2CCCCC2)c2ccncc2)cc1 (configuration not stated) | 17.6% (inactive)
CC(=O)N1CCCc2cc(S(=O)(=O)N3CCCC(C(=O)N4CCN(c5cccc(Cl)c5)CC4)C3)ccc21 (configuration not stated) | 71.3% (active)
O=C(Nc1ccccc1F)c1ccc2c(c1)OCO2 | 2.37% (inactive)
CCCOc1ccccc1C1CC(=O)Nc2cc3c(cc21)OCO3 (configuration not stated) | 51.8% (active)
CCC(C)c1ccccc1NC(=O)CN(C)CC(=O)Nc1ccccc1SC (configuration not stated) | 24.8% (active)
CCC(C(=O)Nc1ccc(C(C)C)cc1)c1ccccc1 (configuration not stated) | 95.6% (active)
CCn1c2ccc(F)cc2c2nnc(SCCN3CCOCC3)nc21 | -2.62% (inactive)
Oc1cccc(/C=N/Nc2ccc(Cl)nn2)c1O | 28.3% (active)
Fc1ccc(-c2ccc(-c3nn4c(-c5ccco5)nnc4s3)o2)cc1 | 12.7% (inactive)
Cc1ccc(NC2=C(Cl)C(=O)OC2OC(=O)c2ccccc2C)cc1 (configuration not stated) | 39.7% (active)
CN(c1cccc(NC(=O)Nc2ccc(Cl)cc2)c1)S(C)(=O)=O | 67.3% (active)
COc1ccc(C(=O)CSc2nnc(COc3ccccc3)n2Cc2ccco2)cc1 | 38.8% (active)
Cc1ccccc1CN1C[C@@H]2C[C@@H](c3cn(C)nc3-c3ccccc3)N3CCC[C@@]23C1=O | 21.2% (inactive)
COCCN(Cc1cc2cc3c(cc2nc1Cl)OCO3)C(=O)c1cccc(C)c1 | 37.5% (active)
CCN1CCN(c2c(Cl)cccc2NC(=O)c2ccc(Br)o2)CC1 | 21% (inactive)
O=[N+]([O-])/C=C/c1ccc2c(ccn2Cc2ccccc2)c1 | 104% (active)
O=C(CN1CCN(C(=S)NC2CCCC2)CC1)Nc1ccc(Oc2ccccc2)cc1 | 52.8% (active)
